# Most compounds without a hit are left out; they make up all but 5.7% or so of the library.
# KB-3-1 cytotox: kills parental KB-3-1 adenocarcinoma cells. AID 1347075. Potency, µM (series often up to 46.1 µM), actives largely listed as cytotoxic. 1.4% of 400,000 active. KB-3-1 viability, CellTiter-Glo ATP luminescence, 72 h; further: potency means the concentration at half of the fitted maximal effect; nearly all actives have a fitted effect of over 60% in size
#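 Viability of parental KB-3-1 cells, measured by CellTiter-Glo luminescence, followed a 72 h incubation at 37 °C with pinned compounds in phenol-red-free DMEM containing 10% FBS.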
# A549 tox: A549 cytotoxicity, counter-screen for Nrf2 inhibitors. Potency, µM (series often up to 46 µM), for inactives: at the top dose activity change, negative = cytotoxicity, hits mostly inhibitors. AID 504648. A549 ARE-Fluc cells, CellTiter-Fluor viability, 18-24 h. 0.16% of 390,000 active; further: potency means the concentration at half of the fitted maximal effect
#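 Cytotoxicity counterscreen: CellTiter-Fluor fluorescence was measured in A549 ARE_Fluc cells after 18-24 h of compound exposure in a concentration series. The subsequent BugLite luminescent read reports ARE-luciferase activity.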
# PI4K2A block: inhibitors of human PI4K2A; Q9BTU6; purified PI4K2A, ADP-Glo luminescence, 1 h; active compounds read low; AID 1346378; 0.13% of 420,000 active; activity change, negative = inhibition, % at 76.9 µM; in the data active means activity change below about -50%; inconclusive means mostly about -30% to -49%;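 further: -100% = wells without enzyme as full effect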
# Target sequence (Q9BTU6 whole entry, looked up): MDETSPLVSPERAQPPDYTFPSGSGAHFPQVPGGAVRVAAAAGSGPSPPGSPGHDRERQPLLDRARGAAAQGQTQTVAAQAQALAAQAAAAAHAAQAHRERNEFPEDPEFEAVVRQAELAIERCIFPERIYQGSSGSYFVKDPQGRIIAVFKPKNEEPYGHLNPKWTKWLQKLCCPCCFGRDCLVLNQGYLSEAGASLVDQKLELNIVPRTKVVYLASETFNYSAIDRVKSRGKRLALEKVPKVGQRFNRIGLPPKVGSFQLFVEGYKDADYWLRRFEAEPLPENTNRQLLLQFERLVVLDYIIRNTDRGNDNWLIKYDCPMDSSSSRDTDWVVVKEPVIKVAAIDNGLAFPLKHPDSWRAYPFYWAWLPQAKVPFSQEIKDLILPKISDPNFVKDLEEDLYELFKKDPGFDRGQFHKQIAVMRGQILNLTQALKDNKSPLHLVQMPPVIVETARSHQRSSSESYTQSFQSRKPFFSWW
#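 Compounds are screened against recombinant PI4K2A using PI as substrate and ATP, the latter dispensed at 300 microM. Reactions run one hour at ambient temperature before ADP-Glo detection; full inhibition defined by wells lacking enzyme.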
# Giardia kill: Giardia lamblia killing; Giardia lamblia trophozoite viability; AID 540267; 0.15% of 340,000 active; activity change, % at 7.66 µM, hits read low; in the data active means activity change below about -80%; inconclusive means between about -30% and that limit;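 further: parasites exposed to compound for two days anaerobically before the ATP read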
#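 Giardia trophozoites, 100 cells per well, were exposed to compounds for 48 hrs at 37 deg C under anaerobic conditions; viability was then read as ATP content by bioluminescence after 15-30 min at room temperature.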
# Nrf2 block: inhibitors of Nrf2 signaling. 2.1% of 360,000 active. A549 ARE-Fluc reporter, luciferase luminescence, 18-24 h. Potency, µM (series often up to 46 µM), without a hit: top-dose activity change, negative = inhibition, actives largely listed as inhibitors; further: potency means the concentration at half of the fitted maximal effect; nearly all actives have a fitted effect of over 60% in size
#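 Reporter: ARE-Fluc in A549. Exposure: 18-24 h, 37 °C, 5% CO2, 5% FBS OPTI-MEM. Readouts: fluorescent cytotoxicity (CellTiter-Fluor), then luminescent Nrf2 signal after BugLite.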
# KB-V1 MDR tox: KB-V1 MDR subline cytotoxicity; KB-V1 MDR cells viability, CellTiter-Glo, 72 h; Potency, µM (doses to about 46.1 µM), hits mostly cytotoxic; 3.4% of 400,000 active; further: potency means the concentration at half of the fitted maximal effect; nearly all actives have a fitted effect of over 60% in size
#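 Following 72 h at 37 degrees C with compound, KB-V1 cell viability was read by CellTiter-Glo luminescence, medium being phenol-red-free DMEM plus 10% FBS; concentration-response parameters came from normalized, curve-fitted qHTS data.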
# An asterisk follows results filed as active; i = inactive; ? = inconclusive; . = not tested or not shown. Unless noted, the call rests on the fitted dose curve; in most records, active means well fitted curve in the direction sought with a large enough effect; inconclusive means small, poorly fitted or top-dose-only effect, or another doubt; inactive means no such curve, though single readings can be large; an effect the other way counts as inactive or inconclusive. Unless noted, on the % scale 0 is the no-effect control and ±100 the full control effect.
SMILES,KB-3-1 cytotox,A549 tox,PI4K2A block,Giardia kill,Nrf2 block,KB-V1 MDR tox
Cc1nc(N2CCN(C(=O)c3cccs3)CC2)c2c3c(sc2n1)CCCC3,i,?,-2.5,19.9,18.4µM*,?
Cc1nc(C(=O)Nc2ccc(Cl)cc2)nn1-c1ccc([N+](=O)[O-])cc1,i,-1.1%,5.7,5.5,-10.9%,i
CCCn1nc(C(=O)NC2CCCCCC2)c2ccccc2c1=O,i,6.3%,-4.9,-10.0,11.0%,5.8µM*
CCOc1ccc(Nc2ccc(S(=O)(=O)N3CCN(C)CC3)cc2[N+](=O)[O-])cc1OCC,i,-2.5%,-4.9,-5.9,-12.7%,i
CN(Cc1ccco1)C(=O)CN1C(=O)C2(OCCCO2)c2ccccc21,.,.,-1.7,.,.,.
O=C(NCc1ccccn1)c1cc(-c2ccc(-c3ccccc3)cc2)nc2ccccc12,i,2.1%,-0.9,?,?,i
CCC[C@H]1[C@@H](NC(=O)C2CCOC2)CC[C@@]23CCCN2C(=O)CCC[C@@H]13 (some centres undefined),.,.,-0.9,.,.,.
CCOC(=O)c1[nH]c(C)c(C(=O)Nc2ccccc2C)c1C,?,8.2%,-0.7,13.5,7.8%,i
Cc1oc2c(C)c(O)ccc2c(=O)c1-c1cnn(-c2ccccc2)c1,i,-8.5%,3.1,-13.2,-6.7%,i
Cc1nc(SCC(=O)Nc2nc3ccccc3s2)c(C#N)c(C)c1C,?,14.3%,2.3,?,4.61µM*,i
O=C(N/N=C/c1ccc2c(c1)OCO2)c1cc(-c2ccncc2)nc2ccccc12,5.8µM*,-4.4%,-0.5,4.5,19.7%,i
Cc1nnc(SCC(=O)N2CCOCC2)c2ccccc12,i,0.8%,-4.5,-2.7,9.2µM*,i
Cc1ccccc1NC(=O)CN(C)S(=O)(=O)c1cccc2nsnc12,.,8.9%,1.1,.,.,.
O=C(c1cccs1)N(Cc1cccc(Cl)c1)C1CCS(=O)(=O)C1 (centres undefined),i,-5.3%,3.5,-3.9,-11.3%,14.6µM*
Cc1ccc(-c2nnc(NC(=O)c3ccco3)o2)c(C)c1,?,0.4%,-9.3,-19.0,-6.9%,?
COc1ccccc1NC(=O)/C(=C/c1cccc([N+](=O)[O-])c1)c1ccccc1,i,4.3%,2.3,-10.9,-11.2%,5.8µM*
CCS(=O)(=O)Nc1ccc(-c2cc(-c3ccccc3)c3cc(C)ccc3n2)cc1,i,?,-1.0,?,23.1µM*,i
O=C(Nc1nccs1)[C@@H]1CC=C[C@@H]2CCN(C3CCCCC3)C(=O)[C@@H]21,i,.,.,.,.,i
CCCCN(CCCC)Cc1cc2ccccc2c2c1COC2,i,?,-81.3*,5.5,.,i
CC1Cc2cc(S(=O)(=O)NCc3ccccc3Cl)ccc2N1C(=O)C1CCC1 (centres undefined),23.1µM*,-13.7%,-1.8,.,25.9µM*,?
O=C(c1noc2c1CCCCC2)N1CCN(c2cccc(C(F)(F)F)c2)CC1,.,7.1%,-2.8,.,?,.
C[C@@H]1C[C@H]2[C@@H](Cc3ccccc3)C(=O)N3[C@H](c4ccccc4)[C@H](C)C[C@H]3[C@@H](Cc3ccccc3)C(=O)N2[C@@H]1c1ccccc1,.,.,0.2,.,.,.
Cc1ccc(C)c(N2CCN(C(=O)CCNC(=O)Cn3ccc4ccccc4c3=O)CC2)c1,i,-2.4%,2.4,7.0,-1.1%,6.51µM*
CCn1c(SCC(=O)Nc2ccccc2N2CCOCC2)nnc1-c1ccccc1O,i,-3.4%,8.6,-4.6,.,i
O=C(O)c1ccc(-n2c(/C=C/c3ccccc3)nc3ccccc3c2=O)cc1,i,-11.6%,-2.2,-26.6,?,i
O=C1N(CCCO)CCC12CCCCC2,.,.,2.6,.,.,.
COC(=O)Nc1ccc(S(=O)(=O)Nc2cccc3ccccc23)cc1,?,?,-0.2,13.7,?,14.6µM*
CCOc1cc(CNc2ccc(O)cc2)ccc1OCc1ccc(Cl)cc1,i,-8.6%,-54.5*,.,-19.9%,i
CCOC(=O)Cn1c(=O)n(C2CCCCC2)c2nc(-c3c(F)cccc3Cl)nc(C(N)=O)c21,?,-1.2%,6.3,.,.,18.4µM*

# Compound activity as filed in PubChem BioAssay.
